Reference: PubChem BioAssay AID2685 (National Center for Advancing Translational Sciences (NCATS), 2010)
The whole screen tested about 320,000 compounds, of which about 2,100 (0.66%) were called active. Another 53% or so got no clear call; they are omitted. Calls follow the shape of the dose curve; as a rule, active = well fitted inhibition curve with a large enough effect in the signal ratio, with a control signal flat (not every such curve was filed as active); inconclusive = small, poorly fitted or top-dose-only effect, or effect the other way, or a change in a side signal; inactive = flat fitted curve, though single readings scatter; the % refers to the signal ratio. For the sample, actives were picked, then their nearest neighbours and some compounds at random.

Assay: qHTS Assay for Lipid Storage Modulators in Drosophila S3 Cells;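 as to cell number change: cells counted by Cell Tracker Red CMTPX staining in the red channel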; as to lipid storage change, negative = inhibition: % is scaled to controls: 0 for no effect and ±100 for the full control effect
Settings: BODIPY lipid droplet fluorescence, 18-24 h, cells fed with added oleic acid; cell number change: measured here: cell count max response; series mostly up to 46.1 µM; lipid storage change, negative = inhibition: at the top concentration
Text: NIH Molecular Libraries Probe Production Centers Network [MLPCN] NIH Chemical Genomics Center [NCGC] MLPCN Grant: 1 R03 MH085686-01 Assay Submitter (PI): Beller, Mathias; Max-Planck-Institut fur Biophysikalische Chemie NCGC Assay Overview: Storing lipids as a reservoir for energy or the anabolism of elementary metabolites is a common feature of probably all cells and is conserved from bacteria to humans. The universal cellular lipid storage organelle is the so-called lipid storage droplet (LD). Although ubiquitous, LDs share a simple structure composed of a hydrophobic core that harbors the storage lipids, which is shielded by a droplet-specific phospholipid monolayer to which proteins are attached. The current model of LD biogenesis involves an incorporation of the lipid core into the membrane leaflets of the endoplasmic reticulum (ER) followed by a subsequent budding-like maturation of a LD, which ultimately pinches off. Once released, LD volume can increase by localized lipogenesis or fusion of existing droplet. Storage lipids are re-mobilized enzymatically by lipase activity. Lipase regulation in the adipocyte is heavily studied and involves multiple components including catecholamine signaling, the LD-associated proteins Perilipin and comparative gene identification (CGI-58) and at least two lipases named hormone sensitive lipase (HSL) and adipocyte triglyceride lipase (ATGL). LD regulation outside of the adipocyte is poorly understood and only few components are known. However, there is an urgent need to learn more about ectopic fat depots as mislocalized storage of lipids, for example in the liver or muscle, is an eminent health problem associated with insulin resistance or the metabolic syndrome. We developed a laser-scanning cytometer assay to enable 1,536-well screening and combined the results of the small molecules screen with an RNAi database based on lipid storage.
Triacsin C (Sigma-Aldrich T-4540), an inhibitor of long-chain fatty acyl CoA synthetase that blocks synthesis of triglycerides, was used as a positive control for lipid under-storage. A total of 23 nL of compound solution of different concentrations were transferred to the assay plates using a Kalypsys pin tool equipped with a 1,536-pin array containing 10-nL slotted pins (FP1S10, 0.457-mm diameter, 50.8 mm long; V&P Scientific). One microliter of oleic acid (400 uM) was added, and the plate was lidded with stainless steel rubber gasket lined lids containing pinholes. […] Fluorescence was detected by excitation of the fluorophores with a 488-nm laser on an Acumen Explorer (TTP Lab Tech). The total intensity in channel 2 (500-530 nm) reflected lipid droplet accumulation. Cells were detected using channel 3 (575-640 nm) with 5-um width and 100-um depth filters. The ratio of the number of objects in PMT channel 2 over the number of objects in PMT channel 3 was also calculated. Percent activity was computed relative to an internal control (100% inhibited lipid droplet deposition due to the presence of 20 uM Triacsin C), which was added to 32 wells/plate.
Potency is read from the fitted curve at half-maximal effect.

Question: With O=C(Cn1c(-c2ccccc2)c[n+]2ccsc12)c1ccc(Br)cc1 as the molecule, how does the “lipid storage change, negative = inhibition” value read?
Answer: Its value is 21.2% (inactive).

Question: What does the source list for CCSc1nc(-c2ccccc2)c2cc(Cl)ccc2n1?
Answer: lipid storage change, negative = inhibition: 2.19% (inactive); cell number change: -8.68%

Question: With CCCN1C(=O)C2C(C(=O)Nc3cccc(OC)c3)C3C=CC2(O3)C1C(=O)NC1CCCCC1 (centres undefined) as the molecule, how does the “lipid storage change, negative = inhibition” value read?
Answer: The value was -3.79% (inactive).

Question: What about the cell number change of the same molecule?
Answer: The cell number change was 1.47%.

Question: With COc1cc([N+](=O)[O-])ccc1N/C=C/C(=O)c1cccs1 as the molecule, how does the Potency read?
Answer: Its Potency is 11.6 µM (active).

Question: What about the cell number change of the same molecule?
Answer: The cell number change was -11.2%.

Question: For CN1CCN(Cc2nc(N)nc(Nc3ccc4c(c3)OCCO4)n2)CC1, which “lipid storage change, negative = inhibition” value is on record?
Answer: Its value is 1.73% (inactive).

Question: What about the cell number change of the same molecule?
Answer: The cell number change was -0.153%.

Question: With COc1ccc(C2CC(O)(c3ccccc3)Oc3cc(OC)cc(OC)c32)cc1 (centres undefined) as the molecule, how does the “lipid storage change, negative = inhibition” value read?
Answer: The value was -17.8% (inactive).

Question: What about the cell number change of the same molecule?
Answer: The cell number change was -14.8%.

Question: For O=C(NCC1CCCC(CNC(=O)Nc2ccc(Cl)cn2)C1)Nc1ccc(Cl)cn1 (centres undefined), which Potency is on record?
Answer: The Potency was 0.082 µM (active).

Question: What about the cell number change of the same molecule?
Answer: The cell number change was -15.8%.

Question: Which “lipid storage change, negative = inhibition” value does the source give for Cn1c(NC(=O)/C=C/c2c(F)cccc2Cl)cc(=O)n(C)c1=O here?
Answer: The value was -6.34% (inactive).

Question: And the cell number change?
Answer: Its cell number change is 12.8%.

Question: Which “lipid storage change, negative = inhibition” value does the source give for Cc1nc2c(sc3nc(N4CCOCC4)c4c(c32)CC(C)(C)OC4)c(-c2ccccc2)c1C(=O)O here?
Answer: The value was 2.47% (inactive).

Question: And the cell number change?
Answer: The cell number change was 21%.

Question: What does the source list for O=C(NC1CCN(C(=O)NCc2ccccc2)CC1)c1cccc(F)c1?
Answer: Potency: 29.1 µM (active); cell number change: 11.7%

Question: Which “lipid storage change, negative = inhibition” value does the source give for CC(=O)Nc1cccc(C(=O)Nc2cccc3ncccc23)c1 here?
Answer: Its value is 34.5% (inactive).

Question: And the cell number change?
Answer: The cell number change was -6.58%.

Question: Which results are given for Cn1c(SCc2ccc(Br)cc2)nc2ccccc2c1=O?
Answer: outcome: inactive; cell number change: -15.2%

Question: With Cc1nc2nc[nH]n2c(=O)c1CCOC(=O)c1ccccc1F as the molecule, how does the “lipid storage change, negative = inhibition” value read?
Answer: Its value is -6.55% (inactive).

Question: What about the cell number change of the same molecule?
Answer: The cell number change was -14.3%.

Question: Which results are given for CC(=O)N1CCN(S(=O)(=O)c2cccc(C(=O)OCN3C(=O)c4ccccc4C3=O)c2)CC1?
Answer: outcome: inactive; cell number change: 22.4%

Question: What does the source list for O=C(c1ccccc1)N1CCN(C2CCCCCC2)CC1?
Answer: Potency: 25.9 µM (active); cell number change: -3.45%

Question: With COc1ccc(CC(=O)NCC2CCCN(Cc3ccccc3Cl)C2)cc1 (centres undefined) as the molecule, how does the “lipid storage change, negative = inhibition” value read?
Answer: Its value is 16.7% (inactive).

Question: What about the cell number change of the same molecule?
Answer: The cell number change was -2.61%.

Question: Which “lipid storage change, negative = inhibition” value does the source give for Oc1ccc(Br)cc1-c1cc(-c2ccccc2Cl)[nH]n1 here?
Answer: Its value is -22.2% (inactive).

Question: And the cell number change?
Answer: Its cell number change is -23.2%.

Question: For O=[N+]([O-])c1cc([N+](=O)[O-])c(Oc2c(F)ccc(F)c2F)cc1NN1CCCCC1, which “lipid storage change, negative = inhibition” value is on record?
Answer: The value was 27.8% (inactive).

Question: What about the cell number change of the same molecule?
Answer: The cell number change was -0.599%.

Question: Which results are given for CC(C)(C)NCC(O)COc1c(F)cc(Br)cc1F (centres undefined)?
Answer: Potency: 29.1 µM (active); cell number change: -21.9%

Question: For CCOC(=O)C(=NCCCN(C)C)NNc1ccc(Br)cc1, which “lipid storage change, negative = inhibition” value is on record?
Answer: Its value is 10.6% (inactive).

Question: And the cell number change?
Answer: The cell number change was 23.2%.

Question: For CCc1ccc2oc(=O)cc(CN3CCN(Cc4ccccc4)CC3)c2c1, which “outcome” value is on record?
Answer: Its value is “inactive”.

Question: And the cell number change?
Answer: Its cell number change is 4.49%.

Question: For CCCCOC(=O)C1C2C=CC3(CN(CCc4ccccc4)C(=O)C13)O2 (centres undefined), which “lipid storage change, negative = inhibition” value is on record?
Answer: Its value is 9.44% (inactive).

Question: And the cell number change?
Answer: The cell number change was -8.47%.

Question: For COc1ccc(-c2cc3cc(C(=O)O)ccn3c2C(=O)c2ccccc2)cc1, which “lipid storage change, negative = inhibition” value is on record?
Answer: The value was -4.15% (inactive).

Question: And the cell number change?
Answer: Its cell number change is 2.31%.

Question: Which results are given for COc1ccccc1CN1CCSCC1?
Answer: Potency: 23.1 µM (active); cell number change: -20%

Question: Which “lipid storage change, negative = inhibition” value does the source give for Cc1ccc(C2(c3noc(CN4C[C@@H](C)O[C@@H](C)C4)n3)CCCC2)cc1 here?
Answer: The value was -0.0819% (inactive).

Question: And the cell number change?
Answer: The cell number change was -4.24%.

Question: For O=C(NCCCN=C1NS(=O)(=O)c2ccccc21)c1ccc(S(=O)(=O)N2CCCCC2)cc1, which Potency is on record?
Answer: Its Potency is 8.2 µM (active).

Question: And the cell number change?
Answer: Its cell number change is -7.55%.

Question: Which “lipid storage change, negative = inhibition” value does the source give for O=C(O)c1cc([N+](=O)[O-])ccc1N1CCC(Cc2ccccc2)CC1 here?
Answer: Its value is 9.81% (inactive).

Question: What about the cell number change of the same molecule?
Answer: Its cell number change is 4.05%.

Question: What does the source list for COC(C[C@H](O)[C@H](C)[C@H](O)COCc1ccccc1)OC?
Answer: lipid storage change, negative = inhibition: -0.509% (inactive); cell number change: 11.5%

Question: With COc1ccc(S(=O)(=O)N2CCN(CC(=O)NCCc3cccs3)CC2)cc1 as the molecule, how does the “lipid storage change, negative = inhibition” value read?
Answer: Its value is 1.97% (inactive).

Question: What about the cell number change of the same molecule?
Answer: Its cell number change is -24.5%.

Question: Which “outcome” value does the source give for CC(C)(C)OC(=O)NCCCC[C@H](NC(=O)c1[nH]cnc1C(=O)Nc1ccc(CNC(=O)OC(C)(C)C)cc1)C(=O)OC(C)(C)C here?
Answer: Its value is “inactive”.

Question: What does the source list for CC(C)COc1ccc(C/C(N)=N/n2cnnc2)cc1?
Answer: Potency: 20.6 µM (active); cell number change: -24.2%

Question: For OC[C@H]1O[C@@H](O[C@@H]2[C@@H](CO)O[C@@](O)(CO)[C@H]2O)[C@H](O)[C@@H](O)[C@H]1O, which “lipid storage change, negative = inhibition” value is on record?
Answer: The value was -21% (inactive).

Question: For CC(C)OP(=O)(OC(C)C)C(Nc1ccccc1)c1ccc2c(c1)OCO2 (centres undefined), which “lipid storage change, negative = inhibition” value is on record?
Answer: The value was -18.8% (inactive).

Question: What about the cell number change of the same molecule?
Answer: Its cell number change is -17%.

Question: Which results are given for CC(C)(C)OC(=O)N[C@@H](CCCCNC(=O)OCc1ccccc1)c1nnc([C@H](CCCCNC(=O)OCc2ccccc2)NC(=O)OC(C)(C)C)o1?
Answer: lipid storage change, negative = inhibition: -36.4% (inactive); cell number change: -3.75%

Question: Which “lipid storage change, negative = inhibition” value does the source give for Cc1ccc(NC(=O)c2sc3nc(N4CCOCC4)c4c(c3c2N)CC(C)(C)OC4)cc1 here?
Answer: Its value is 27.3% (inactive).

Question: For COc1ccc(NS(=O)(=O)c2ccc(C(=O)OC(C)C(=O)N3CCOCC3)cc2)cc1 (centres undefined), which “lipid storage change, negative = inhibition” value is on record?
Answer: Its value is -17.5% (inactive).

Question: What about the cell number change of the same molecule?
Answer: The cell number change was -5.78%.

Question: For CCCN(CC1CC1)C(=O)COC(=O)c1oc2ccc(OCC)cc2c1C, which Potency is on record?
Answer: The Potency was 4.61 µM (active).

Question: And the cell number change?
Answer: The cell number change was 2.78%.

Question: What does the source list for Cn1c(SCC(=O)Nc2nccs2)nnc1-c1ccco1?
Answer: lipid storage change, negative = inhibition: 8.24% (inactive); cell number change: 19.7%

Question: Which results are given for Cc1nc2nc[nH]n2c(=O)c1CCOC(=O)c1c(F)cccc1F?
Answer: lipid storage change, negative = inhibition: -26.8% (inactive); cell number change: -14%

Question: Which “lipid storage change, negative = inhibition” value does the source give for O=C(Nc1ccccc1C(=O)NCCCN1CCOCC1)c1ccc(Cl)cc1 here?
Answer: Its value is -5.38% (inactive).

Question: And the cell number change?
Answer: Its cell number change is 1.08%.

Question: What does the source list for Cc1ccc(N2CCN(S(=O)(=O)N3CCCCCC3)CC2)cc1Cl?
Answer: lipid storage change, negative = inhibition: 2.16% (inactive); cell number change: 8.56%

Question: With CCN1CCN(CC(=O)Nc2ccc(OC(F)(F)F)cc2)CC1 as the molecule, how does the “lipid storage change, negative = inhibition” value read?
Answer: Its value is -6.43% (inactive).

Question: And the cell number change?
Answer: The cell number change was -11.2%.

Question: Which results are given for COc1cn(-c2ccccc2)nc1C(=O)OCC(=O)Nc1ccc(C)c(C)c1?
Answer: lipid storage change, negative = inhibition: 8.1% (inactive); cell number change: -22.3%

Question: For CCOc1ccc(NC(=O)CCC(=O)NNC(=O)c2ccco2)cc1, which “outcome” value is on record?
Answer: The value was “inactive”.

Question: Which results are given for CC1CCCCC1NC(=O)COC(=O)Cc1ccc(Cl)cc1 (centres undefined)?
Answer: lipid storage change, negative = inhibition: 4.08% (inactive); cell number change: -17.8%

Question: For CC1(OC(=O)CCc2ccccc2)C(=O)C=C2C=C(c3ccc(C#N)cc3)N(C3CCCCC3)C=C2C1=O (centres undefined), which “lipid storage change, negative = inhibition” value is on record?
Answer: The value was 0.672% (inactive).

Question: And the cell number change?
Answer: The cell number change was 20.5%.

Question: Which results are given for CCCCCN(C(=O)CCC(=O)OC(C)C(=O)NCc1ccccc1)c1c(N)n(CCCC)c(=O)[nH]c1=O (centres undefined)?
Answer: cell number change: -30.3%; lipid storage change, negative = inhibition: 4.2% [at 0.0737 µM] (inactive)
